Records with an inconclusive call do not appear. Calls of active or inactive are those of the source. The calls were made as follows: active = hit-call score of the fitted dose curve at least 0.9, where 1 is the maximum; inconclusive = response in the unintended direction; inactive = score below 0.9.

Chain of Androgen receptor (Homo sapiens) (P10275 whole entry, looked up, the tested form may be a part): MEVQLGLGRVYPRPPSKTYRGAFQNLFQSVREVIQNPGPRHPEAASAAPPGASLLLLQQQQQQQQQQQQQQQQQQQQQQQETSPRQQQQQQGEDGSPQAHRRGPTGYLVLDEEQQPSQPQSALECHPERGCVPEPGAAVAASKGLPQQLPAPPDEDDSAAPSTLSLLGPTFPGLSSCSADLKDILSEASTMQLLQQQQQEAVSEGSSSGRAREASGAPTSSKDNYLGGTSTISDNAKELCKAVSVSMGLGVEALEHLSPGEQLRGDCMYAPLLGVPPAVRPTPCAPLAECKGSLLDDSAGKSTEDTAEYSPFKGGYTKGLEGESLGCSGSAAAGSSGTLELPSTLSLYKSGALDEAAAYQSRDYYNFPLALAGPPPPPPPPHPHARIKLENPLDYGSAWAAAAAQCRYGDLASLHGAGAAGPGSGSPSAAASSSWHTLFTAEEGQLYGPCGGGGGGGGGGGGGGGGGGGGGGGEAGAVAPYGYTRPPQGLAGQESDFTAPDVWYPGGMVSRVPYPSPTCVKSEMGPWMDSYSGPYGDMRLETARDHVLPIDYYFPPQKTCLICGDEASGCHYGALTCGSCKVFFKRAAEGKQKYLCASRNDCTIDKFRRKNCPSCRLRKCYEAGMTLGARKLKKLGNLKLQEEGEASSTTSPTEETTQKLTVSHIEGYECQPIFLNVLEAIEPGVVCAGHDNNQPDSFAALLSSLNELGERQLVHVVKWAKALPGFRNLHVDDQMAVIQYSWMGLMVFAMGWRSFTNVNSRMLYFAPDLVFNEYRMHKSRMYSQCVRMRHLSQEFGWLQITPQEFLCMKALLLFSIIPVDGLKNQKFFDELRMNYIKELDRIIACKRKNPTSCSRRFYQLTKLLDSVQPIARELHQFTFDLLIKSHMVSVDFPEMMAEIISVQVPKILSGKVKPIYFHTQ

In the experiment the target is Androgen receptor (Homo sapiens) (UniProt P10275). Nature of the experiment: ATG_AR_TRANS: Attagene TRANS-FACTORIAL HepG2 Assay for human Androgen Receptor (AR) (AID 2282973). The conditions noted are these: HepG2 Attagene TRANS-FACTORIAL AR reporter transcription. The gist of the method:
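Chimeric nuclear receptor–Gal4 activity was assessed in human HepG2 hepatocytes after 24 h chemical dosing. Induced reporter mRNA was detected via labelled RT-PCR fragments on capillary electrophoresis, and gain of signal was analysed against DMSO.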
As to `NS(=O)(=O)C(F)(F)C(F)(F)C(F)(F)C(F)(F)C(F)(F)C(F)(F)F`, the call was inactive.
The same measure for `CC1=CC(=O)c2ccccc2C1=O`: “inactive”; for `CO[Si](CCCNCCN)(OC)OC`: “inactive”; for `Nc1ccnc(=O)[nH]1`: “inactive”.
To `C=CC(=O)OCCCCCCOC(=O)C=C` belongs “inactive”; to `CC(C=O)Cc1ccc(C(C)(C)C)cc1` (stereo not given), “inactive”.
With `O=CC(F)(F)C(F)(F)C(F)(F)F`, the call was inactive.
`O=C(Cl)c1ccc(Cl)cc1Cl`: the call was inactive.
As for `CCCCCCS`, the molecule was called inactive.
To `C[Si](Cl)(Cl)CCC(F)(F)C(F)(F)C(F)(F)C(F)(F)C(F)(F)C(F)(F)F` belongs “inactive”.
As for `Cc1cc(O)c(C(C)(C)C)cc1C(C)(C)C`, the molecule was called inactive.
As for `OCCN1CN(CCO)CN(CCO)C1`, the molecule was classed as inactive.
For `COC(F)(F)C(F)(C(F)(F)F)C(F)(F)F`, the molecule was called inactive.
Turning to `Cc1cccc(C(=O)O)c1`, the molecule was called inactive.
On to `COc1nccnc1CC(C)C`, for which the result was inactive.
With `OCC(F)(F)C(F)(F)C(F)(F)C(F)(F)C(F)(F)C(F)(F)C(F)(F)C(F)(F)C(F)(F)C(F)(F)C(F)(F)F`, the call was inactive.
In the case of `C=CC(=C)CCCC(C)(C)OC(C)=O`, the call was inactive.
As for `O=P(O)(O)CCC(F)(F)C(F)(F)C(F)(F)C(F)(F)C(F)(F)C(F)(F)C(F)(F)C(F)(F)F`, the call was inactive.
On to `CC1COCc2cc3c(cc21)C(C)(C)C(C)C3(C)C` (stereo not given), for which the molecule was classed as inactive.
In the case of `OCCNCc1ccccc1`, the molecule was called inactive.
The same measure for `OCCN(CCO)c1cccc(Cl)c1`: “inactive”.
For the molecule `COc1ccc(O)cc1`, the outcome was inactive.
Take `FC(F)=C(F)C(F)(F)C(F)(F)C(F)(F)C(F)F`: the call was inactive.
To `Cc1cc(C(=C2C=CC(=Nc3ccc(S(=O)(=O)O)cc3)C=C2)c2ccc(Nc3ccc(S(=O)(=O)O)cc3)cc2)cc(S(=O)(=O)O)c1N` belongs “inactive”; to `Nc1ccc(N)c2c1C(=O)c1ccccc1C2=O`, “inactive”; to `C=CC(C)(CCC=C(C)C)OC(=O)C=Cc1ccccc1` (stereo not given), “inactive”.
For `CCc1cccc(C)c1N`, the molecule was classed as inactive.
As for `O=C(O)C(F)(F)C(F)(F)C(F)(F)C(F)(F)C(F)(F)C(F)(F)C(F)(F)C(F)(F)Cl`, the result was inactive.
With `C=C(C)[C@H]1CC=C(C)C(=O)C1`, the result was inactive.
Take `NC(C(F)(F)F)C(F)(F)F`: the call was inactive.
The same measure for `CCN(CCO)S(=O)(=O)C(F)(F)C(F)(F)C(F)(F)C(F)(F)C(F)(F)C(F)(F)C(F)(F)C(F)(F)F`: “inactive”.
The same measure for `COC(=O)Cc1cccc2ccccc12`: “inactive”; for `OC(O)C(F)(F)C(F)(F)F`: “inactive”; for `CC(=O)O[C@@H]1CC2CCC1(C)C2(C)C` (stereo not given in full): “inactive”.
With `FC(F)(F)C(F)(F)C(F)(F)Br`, the result was inactive.
On to `CC(=O)CC(=O)Nc1ccc(C)cc1C`, for which the result was inactive.
`Cc1c(C(=O)c2c[nH]n(C)c2=O)ccc(S(C)(=O)=O)c1C1=NOCC1`: the outcome was inactive.
On to `CC(=O)Nc1ccc(S(N)(=O)=O)cc1`, for which the result was inactive.
Turning to `O=C(O)c1cc(Cl)cc([N+](=O)[O-])c1Cl`, the molecule was classed as inactive.
`CC(C)c1ccc2cc(C(C)C)ccc2c1`: the call was inactive.

(Values after PubChem BioAssay (EPA / NIEHS).)
